In assay [1] the test system is CLZ3 (HCA2 human fibroblast dual HR-NHEJ reporter). As to the kind of experiment: NHEJ repair efficiency (GFP+ cells) relative to control (log10 fold); higher = more non-homologous end joining. Conditions: 5 µM; doxycycline 0.5 ug/mL.
The test system is the same in assay [2]. As to the kind of experiment: HR repair efficiency (tdTomato+ cells) relative to control (log10 fold); higher = more homologous recombination. The note with it: 5 µM; doxycycline 0.5 ug/mL.

The values that follow come from the supplement of paper PMC7380943.
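Throughout, for HR repair efficiency (tdTomato+ cells) relative to control: compound given one day before doxycycline, which switches on I-SceI endonuclease expression to create double-strand breaks within the integrated reporter.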
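Throughout, for NHEJ repair efficiency (GFP+ cells) relative to control: compound given one day ahead of doxycycline, which switches on I-SceI endonuclease to cut the chromosomally integrated reporter and create DSBs.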

Take `O=c1c(O)c(-c2ccc(O)c(O)c2)oc2cc(O)ccc12` [Fisetin]: the “NHEJ repair efficiency (log10)” value in assay [1] was -0.223. In assay [2], the “HR repair efficiency (log10)” value is -0.0214.
On the same counts, the results for `Cn1c(=O)c2c(ncn2CC(O)CO)n(C)c1=O` (stereo not given) [Diprophylline] are 0.137 and 0.116.
The like results for `CC(C)=CCc1cc2c(cc1O)O[C@H](c1ccc(O)cc1)CC2=O` [Bavachin] were, in that order, 0.0703 and 0.0642.
On the same counts, the results for `C[C@H]1O[C@H](OC[C@H]2O[C@@H](Oc3c(-c4ccc(O)cc4)oc4cc(O)cc(O)c4c3=O)[C@H](O)[C@@H](O)[C@@H]2O)[C@@H](O)[C@@H](O)[C@@H]1O` [Kaempferol-3-O-Rutinoside] are 0.0149 and -0.078.
With `C=C(C)[C@@H]1CC[C@]2(C(=O)O)CC[C@]3(C)[C@H](CC[C@@H]4[C@@]5(C)CC[C@H](O)C(C)(C)[C@@H]5CC[C@]43C)[C@@H]12` [Betulinic acid], the “NHEJ repair efficiency (log10)” value in assay [1] turned out to be 0.0052. Further, the “HR repair efficiency (log10)” value in assay [2] is 0.0512.
The like results for `C=C1CCC[C@]2(C)C=C3OC(=O)C(C)=C3C[C@@H]12` [Atractylenolide I] were, in that order, 0.0524 and 0.0435.
On the same counts, the results for `O=C(O)/C=C/C(=O)O` [Fumaric Acid] are 0.0532 and 0.136.
In the case of `Nc1ncnc2c1ncn2[C@@H]1O[C@H](CO)[C@@H](O)[C@H]1O` [Adenosine], the “NHEJ repair efficiency (log10)” value in assay [1] is -0.0785. Moreover, the “HR repair efficiency (log10)” value in assay [2] was -0.0239.
On the same counts, the results for `CC[C@H](C)[C@@H]1NC(=O)[C@@H]2CCCN2C(=O)[C@@H]2CCCN2C(=O)[C@@H]2CCCN2C(=O)[C@H](CC(C)C)NC(=O)CNC(=O)CNC(=O)[C@H](Cc2ccccc2)NC1=O` [Heterophyllin B] are 0.0424 and 0.0454.
On the same counts, the results for `O=C(/C=C/c1ccc(O)c(O)c1)OC[C@H]1O[C@@H](OCCc2ccc(O)c(O)c2)[C@H](O)[C@@H](O)[C@@H]1O` [Calceolarioside B] are -0.0242 and 0.193.
On the same counts, the results for `C[C@@H]1O[C@@H](OC[C@H]2O[C@@H](OCCc3ccc(O)c(O)c3)[C@H](O)[C@@H](O)[C@@H]2O)[C@H](O)[C@H](O)[C@H]1O` [Forsythoside E] are -0.0418 and 0.0386.
Take `C[C@H]1CC[C@@]2(OC1)O[C@H]1C[C@H]3[C@@H]4CC[C@@H]5C[C@@H](O)CC[C@]5(C)[C@H]4CC[C@]3(C)[C@H]1[C@@H]2C` [Sarsasapogenin]: in assay [1], the “NHEJ repair efficiency (log10)” value was -0.068. The “HR repair efficiency (log10)” value in assay [2] was determined as 0.0364.
The like results for `C=CCc1ccc(OC)c(OC)c1` [Methyleugenol] were, in that order, 0.14 and 0.161.
Turning to `C[C@@H]1CC[C@@]2(OC1)O[C@H]1C[C@H]3[C@@H]4CC=C5C[C@@H](O)C[C@@H](O)[C@]5(C)[C@H]4CC[C@]3(C)[C@H]1[C@@H]2C` [Ruscogenin], in assay [1], the “NHEJ repair efficiency (log10)” value is -0.0127. For the same molecule, the “HR repair efficiency (log10)” value in assay [2] came to 0.181.
On the same counts, the results for `COC(=O)[C@@]1(C)CC[C@]2(C(=O)O)CC[C@]3(C)C(=CC[C@@H]4[C@@]5(C)C[C@H](O)[C@H](O)[C@@](C)(CO)[C@@H]5CC[C@]43C)[C@@H]2C1` [Phytolaccagenin] are 0.0274 and 0.0241.
The like results for `COc1cc(C(=O)O)cc(OC)c1O` [Syringic acid] were, in that order, -0.0271 and -0.177.
Consider `C/C=C(\C)C(=O)OC1c2c(ccc3ccc(=O)oc23)OC(C)(C)C1OC(=O)/C(C)=C/C` (stereo not given) [Praeruptorin B], for which, in assay [1], the “NHEJ repair efficiency (log10)” value was -0.0992. Also, the “HR repair efficiency (log10)” value in assay [2] was determined as 0.0577.
The like results for `C/C=C/C#CC#C[C@@H](O)[C@@H](/C=C/CCCO)O[C@@H]1O[C@H](CO)[C@@H](O)[C@H](O)[C@H]1O` [Lobetyolin] were, in that order, 0.048 and 0.131.
On the same counts, the results for `C=C1[C@H]2CC[C@]3([C@@H]1O)[C@H]1C[C@@H]4C5(C)CCCC4([C@@H]1N(CC)C5)[C@@H]3[C@H]2O` [Denudatine] are -0.089 and 0.0616.
The like results for `O=C(O)c1cc(O)c2c(c1)C(C1c3cc(CO)cc(O)c3C(=O)c3c(OC4OC(CO)C(O)C(O)C4O)cccc31)c1cccc(OC3OC(CO)C(O)C(O)C3O)c1C2=O` (stereo not given) [Sennoside D] were, in that order, 0.274 and -0.297.
With `O=C(/C=C/c1ccc(O)c(O)c1)OC1CC(OC(=O)/C=C/c2ccc(O)c(O)c2)(C(=O)O)CC(O)C1O` (stereo not given) [1,3-Dicaffeoylquinic Acid], the “NHEJ repair efficiency (log10)” value in assay [1] stood at 0.0818. Moreover, the “HR repair efficiency (log10)” value in assay [2] is -0.0122.
The like results for `C=C(CC[C@@H](C(=O)O)[C@H]1[C@H](O)C[C@@]2(C)C3=C(CC[C@]12C)[C@@]1(C)CC[C@H](OC(C)=O)C(C)(C)[C@@H]1CC3)C(C)C` [Pachymic Acid] were, in that order, -0.118 and 0.0591.
The like results for `C/C=C\c1ccc(OC)cc1` [cis-Anethol] were, in that order, 0.133 and 0.0605.
On the same counts, the results for `Cc1c(S(=O)(=O)O)oc2c1C(=O)C(=O)c1c-2ccc2c1CCCC2(C)C` [Tanshinone Iia Sodium Sulfonate] are 0.0248 and 0.126.
With `C[C@@H]1O[C@@H](O[C@H]2[C@H](OC(=O)[C@]34CCC(C)(C)C[C@H]3C3=CC[C@@H]5[C@@]6(C)C[C@H](O)[C@H](O[C@@H]7O[C@H](CO)[C@@H](O)[C@H](O[C@@H]8O[C@H](CO)[C@@H](O)[C@H](O)[C@H]8O)[C@H]7O)C(CO)(CO)[C@@H]6CC[C@@]5(C)[C@]3(C)C[C@H]4O)OC[C@H](O)[C@@H]2O)[C@H](O)[C@H](O)[C@H]1O[C@@H]1OC[C@@H](O)[C@H](O[C@@H]2OC[C@](O)(CO)[C@H]2O)[C@H]1O` [Platycodin D2], the “NHEJ repair efficiency (log10)” value in assay [1] was -0.00927. Also, the “HR repair efficiency (log10)” value in assay [2] was -0.252.
